Source: PubChem BioAssay AID2501 (Southern Research Specialized Biocontainment Screening …, 2010)
Among all 2,200 compounds or so, about 1,200 (55%) were called active. The limit is not given here; nearly all actives have IC50 up to about 92 µM. The set was probably picked from earlier hits. The list shows a part of the results.

Test: counter assay for TAg ATPase ADP read-out – biochemical, ADP-Hunter, fluorescence, counter-screen (AID 2501);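 also: purified T antigen ATPase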;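 as to inhibition: 0% = enzyme with vehicle and 100% = reference inhibitor wells; higher means more inhibition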
Conditions: series mostly up to 100 µM; inhibition: at the top concentration

| SMILES | inhibition | IC50 |
| --- | --- | --- |
| Cc1c(Br)c(=O)oc2c(Br)c(O)c(O)cc12 | – | 25.2 µM (active) |
| Cc1c(/C=N/NC(=O)c2ccc(O)cc2)c2ccccn2c1C(=O)c1ccc(F)cc1 | -8.33% (inactive) | – |
| C[C@]12CC[C@@H]3c4cc(O)c(O)cc4CC[C@H]3[C@@H]1CC[C@@H]2O | 12.5% (inactive) | – |
| COc1cc(/C=N/NC(=O)c2ccc3c(c2)OCCO3)cc(Cl)c1O | – | 6.64 µM (active) |
| O=C(Nc1cccc(NC(=O)c2ccco2)c1)c1ccc([N+](=O)[O-])cc1 | 1.05% (inactive) | – |
| COC1=C/C(=C/c2c(N)n3nc(-c4ccc(C)cc4)sc3nc2=O)C=CC1=O | – | 10.8 µM (active) |
| NN/C(=C\[N+](=O)[O-])Nc1ccc(Cl)cc1 | -17% (inactive) | – |
| C=C1CC(C(=O)N/N=C/c2ccc(O)cc2)C1 | – | 5.39 µM (active) |
| COc1cc(/C=N/NC(=O)c2c(-c3ccccc3)noc2C)ccc1O | – | 4.78 µM (active) |
| O=C(CS(=O)(=O)c1ccccc1)c1cc2cc(F)ccc2oc1=O | 10.5% [at 50 µM] (inactive) | – |
| O=S(=O)(NC1=NCCCCC1)c1ccc2sc(NS(=O)(=O)c3ccc4ccccc4c3)nc2c1 | 26.5% (inactive) | – |
| CCOc1cc(/C=C2\SC(=NC)N(C)C2=O)cc(Cl)c1OC(C)=O | 6.15% (inactive) | – |
| CCS(=O)(=O)c1nc(S(=O)(=O)c2ccc(Cl)cc2)c(NCc2ccccn2)s1 | -28.7% (inactive) | – |
| O=C(COc1cccc(C(F)(F)F)c1)N1CCN(c2ccc(O)cc2)CC1 | – | 15.1 µM (active) |
| O=C(O)COc1ccccc1C(Nc1cccnc1)c1cc(Cl)c2cccnc2c1O (stereo not given) | 17% (inactive) | – |
| COc1ccc(CNS(=O)(=O)c2ccc3c(c2)N(C)CCO3)cc1 | -38.9% (inactive) | – |
| CC(C)(C)CC(=O)NC(=S)Nc1ccccc1[N+](=O)[O-] | -5.63% (inactive) | – |
| CCOC(CNC(=O)C1CCN(S(=O)(=O)c2ccc3nc4c(c(C(=O)O)c3c2)CCCCC4)CC1)OCC | -31.7% (inactive) | – |
| O=C(NC(=O)c1cnccc1C(F)(F)F)Nc1ccccc1 | -24.9% (inactive) | – |
| C=CCSc1nc(N)c(NC(=O)c2ccco2)c(=O)[nH]1 | -24.7% (inactive) | – |
| COc1cc(/C=N/NC(=O)c2ccccc2)ccc1O | – | 5.63 µM (active) |
| O=C(CNC(=O)c1ccccc1)OCc1ccc([N+](=O)[O-])cc1 | 1.14% (inactive) | – |
| CN(C)c1ccc(-c2nc3cnccn3c2Nc2ccc3c(c2)OCCO3)cc1 | – | 11.3 µM (active) |
| O=C(CCN1C(=O)/C(=C/c2ccco2)SC1=S)Nc1ccc(C(=O)O)c(O)c1 | -14.7% (inactive) | – |

| SMILES | inhibition | IC50 |
| --- | --- | --- |
| Cc1c(C(=O)Oc2ccc(-c3cnc4ccccc4n3)cc2)cccc1[N+](=O)[O-] | -11.1% (inactive) | – |
| O=C1OC2(c3ccccc31)c1cc(I)c(O)c(I)c1Oc1c2cc(I)c(O)c1I | -22.2% (inactive) | – |
| CC(C)(C)n1nnnc1C(c1ccncc1)N1CCN(c2ccc(O)cc2)CC1 (stereo not given) | – | 6.75 µM (active) |
| O=c1cc(-c2ccc(O)cc2)oc2c(C3OCC(O)C(O)C3O)c(O)c(C3OC(CO)C(O)C(O)C3O)c(O)c12 (stereo not given) | – | 17.3 µM (active) |
| Cc1nc2ccccc2c(=O)n1/N=C/c1cn(-c2ccccc2)nc1-c1cccs1 | -4.96% (inactive) | – |
| C=CCOc1ccc(CNc2ccc3[nH]c(=O)[nH]c3c2)cc1OCC | – | 3.26 µM (active) |
| COc1ccc(Nc2nc(-c3ccc4c(c3)NC(=O)CO4)cs2)cc1 | 23.8% (inactive) | – |
| CCN(CC)S(=O)(=O)c1ccc(N/N=C/c2ccc(O)cc2)nc1 | – | 4.57 µM (active) |
| Nc1c(/C=C2/C=CC(=O)C(O)=C2)c(=O)nc2sc(CC(=O)N3CCCC3)nn12 | – | 8.26 µM (active) |
| Cc1ccc(NC(=O)CSc2nc3ccccc3c(=O)n2CCCC(=O)NCCCN2CCOCC2)cc1C | 6.18% (inactive) | – |
| CCc1ccc2nc3n[nH]c(N)c3cc2c1 | – | 5.76 µM (active) |
| Cc1ccc(C2=NC(=O)/C(=C/c3cc(O)c(O)c(Br)c3)S2)cc1 | – | 11 µM (active) |
| N=C1/C(=C\c2ccc(SCc3ccco3)o2)C(=O)N=C2SC=NN12 | -16% (inactive) | – |
| O=C(Cn1c(=O)oc2ccccc21)Nc1n[nH]c(=S)s1 | – | 88.8 µM (active) |
| COc1ccccc1C1/C(=C(/O)c2ccc(C)cc2)C(=O)C(=O)N1CC(C)O (stereo not given) | -24% (inactive) | – |
| COc1cc([N+](=O)[O-])ccc1NC(=O)Oc1ccc(NC(C)=O)cc1 | – | 4.33 µM (active) |
| O=C1CCCC(O)=C1N=Nc1ccc(C(=O)O)cc1 | -21.8% (inactive) | – |
| CC(=O)Nc1ccc(N2CCCCC2)cc1 | – | 12.1 µM (active) |
| Cn1c(=O)c2c([nH]c(=S)n2Cc2ccc(Cl)cc2)n(C)c1=O | – | 16 µM (active) |
| Cc1cccc(C)c1NC(=O)CSCC(=O)c1ccc(O)c(O)c1 | – | 10.3 µM (active) |
| CC(=O)Nc1nnc(SCc2cccc(F)c2)s1 | -9.37% (inactive) | – |
| O=C(COc1ccc([N+](=O)[O-])cc1)NNC(=O)Nc1ccc([N+](=O)[O-])cc1 | -28.5% (inactive) | – |
| CCCOc1ccc(Cc2nn3c(=O)/c(=C/c4ccco4)sc3nc2=O)cc1 | -9.71% (inactive) | – |
| CC1C=CCC2C(=O)N(c3cc(Cl)ccc3O)C(=O)C12 (stereo not given) | -8.48% (inactive) | – |

| SMILES | inhibition | IC50 |
| --- | --- | --- |
| COc1cc(C(C)=O)ccc1OCC(O)Cn1nc(C)c(C(C)=O)c1C (stereo not given) | – | 49.1 µM (active) |
| C/C(=N/NS(=O)(=O)c1cccc([N+](=O)[O-])c1)c1c[nH]c2ccccc12 | – | 9.39 µM (active) |
| Oc1ccc(-c2csc(Nc3ncccn3)n2)cc1O | – | 10.2 µM (active) |
| CC(C)CN(Cc1c(O)ccc2c3c(c(=O)oc12)CCC3)CC(C)C | – | 5.92 µM (active) |
| CCOC(=O)c1[nH]c2ccccc2c1NC(=S)Nc1cccc(C)c1C | – | 29 µM (active) |
| CC(C)(C)c1ccc(-c2nc(O)c(CC(=O)O)s2)cc1 | 26.8% (inactive) | – |
| O=S(=O)(Nc1cccc(C(F)(F)F)c1)c1cnc[nH]1 | 10.2% (inactive) | – |
| CCOc1cc(/C=N/NC(=O)Nc2ccccc2)ccc1O | – | 9.13 µM (active) |
| Nc1nc(-c2ccco2)cs1 | – | 10.8 µM (active) |
| OCCc1c[nH]c2ccc(C(F)(F)F)cc12 | 8.25% (inactive) | – |
| COc1cccc2c(=O)n(CC(=O)Nc3ccccc3F)ccc12 | -11.2% (inactive) | – |
| Oc1ccc(-c2csc(Nc3cccc4ccccc34)n2)cc1O | – | 23.6 µM (active) |
| C/C(CC(=O)Nc1ccc2ccccc2c1)=N\NC(=O)c1ccc(O)c(O)c1 | – | 5.4 µM (active) |
| Cc1cccc(C2c3[nH]c4ccccc4c3CCN2C(=O)c2nn(C)c(=O)c3ccccc23)n1 (stereo not given) | 16.7% (inactive) | – |
| C/C(=N/NC(=O)Cc1c(C)[nH][nH]c1=O)c1ccc(O)cc1 | – | 9.47 µM (active) |
| CCC1CCCCN1S(=O)(=O)c1ccc(NC(=O)c2nc(S(C)(=O)=O)ncc2Cl)cc1 (stereo not given) | 14.9% (inactive) | – |
| CCCCOC(=O)c1ccc(NC(=O)Nc2ccc(OC)c(OC)c2)cc1 | 0.76% (inactive) | – |
| COc1cc(/C=C2\SC(c3ccc(C)cc3)=NC2=O)cc(OC)c1O | – | 2.62 µM (active) |
| CC(C)CC(NC(=O)C1CCC(=O)N1C(=O)OCc1ccccc1)C(=O)NC(Cc1ccccc1)C(N)=O (stereo not given) | -23% (inactive) | – |
| Oc1ccc(N=Cc2cc(Br)c(N3CCOCC3)o2)cc1 | – | 8.18 µM (active) |
| COC(=O)CC1SC(=O)NC1=Nc1ccc(O)cc1 (stereo not given) | – | 4.34 µM (active) |
| O=C(NNC(=O)c1ccccc1O)c1ccc(-c2ccc([N+](=O)[O-])cc2)o1 | 7.79% (inactive) | – |
| CC1=C(C#N)C(=O)N(C2CCS(=O)(=O)C2)C(=O)/C1=C\c1ccco1 (stereo not given) | – | 82 µM (active) |
| CCOc1cc(/C=N/NC(=O)CCn2nnc3ccccc32)ccc1O | – | 3.32 µM (active) |

| SMILES | inhibition | IC50 |
| --- | --- | --- |
| CCc1ccc(OCc2nnc(SCC(=O)Nc3cccc(C(=O)N4CCOCC4)c3)o2)cc1 | -25.4% (inactive) | – |
| Cc1ccc(-c2cc(-c3ccco3)c(C#N)c(=O)[nH]2)cc1 | -5.39% (inactive) | – |
| CC(C)Oc1ccc(C(=O)Nc2ccc(N(C)C)cc2)cc1 | – | 12.1 µM (active) |
| COc1cc(C=C(C(C)=O)C(C)=O)ccc1O | – | 3.76 µM (active) |
| C#CCOCCOCCOCCNc1nc(N2CCN(C(=O)CCCCCCCCCCNC(=O)[C@H]([C@@H](C)CC)n3cc(CCCCCN)nn3)CC2)nc(N2CCN(C(=O)CCCCCCCCCCNC(=O)[C@@H]([C@H](C)CC)n3cc(CCCCCN)nn3)CC2)n1 | -11.2% (inactive) | – |
| Nn1c(SCC(=O)NC(=O)Nc2ccc3c(c2)OCCO3)nnc1C1CC1 | 19.5% (inactive) | – |
| COc1cc(/C=C2/C(=O)NN(c3cccc(C)c3)C2=O)ccc1OC(=O)c1ccco1 | – | 27.4 µM (active) |
| COc1cc(O)ccc1C(=O)CCc1ccc(O)cc1 | – | 6.75 µM (active) |
| N#C/C(=C\c1ccc(O)c(O)c1)C(=O)N1CCc2ccccc21 | – | 9.2 µM (active) |
| COc1cc(-c2cc(=O)c3c(O)c(OC)c(OC)c(O)c3o2)ccc1O | -0.18% (inactive) | – |
| Cc1ccc(S(=O)(=O)Nc2nc(C)cc(N/N=C/c3ccc(O)cc3)n2)cc1 | – | 8.77 µM (active) |
| Nc1ccc(NC(=O)NC2CCCCC2)cc1 | – | 9.21 µM (active) |
| COc1cc(/C=N/N(C)c2ccccc2)ccc1O | – | 8.84 µM (active) |
| CC(=O)Oc1c(/C=C(\C#N)C(N)=O)[nH]c2ccccc12 | – | 27.2 µM (active) |
| COC(=O)c1ccc(-c2ccc(/C=N/N3C(=O)C4C5C=CC(C6CC56)C4C3=O)o2)cc1 (stereo not given) | -39.7% (inactive) | – |
| CCCN1C(=O)/C(=C/c2ccc(OCc3ccc(C(=O)O)cc3)c(OC)c2)NC1=S | 19.4% (inactive) | – |
| COc1cccc(C(c2sc3nc(C)nn3c2O)N2CCN(c3ccccc3F)CC2)c1 (stereo not given) | -11.5% (inactive) | – |
| CCN(CC)c1ccc(-c2nc3cnccn3c2NC2CCCC2)cc1 | – | 12.1 µM (active) |
| CN(C)c1ccc(Nc2cc(Cl)ncn2)cc1 | – | 9.79 µM (active) |
| O=c1nc2s/c(=C\c3ccco3)c(=O)n2nc1Cc1ccccc1 | -12.8% (inactive) | – |
| c1coc(-c2nc(-c3ccco3)c(-c3ccco3)nc2-c2ccco2)c1 | -94.1% (inactive) | – |
| CCCn1cnc2cc(NCc3cccc(OC)c3O)ccc21 | – | 4.87 µM (active) |
| O=S(=O)(O)c1cccc2c(N=Nc3ccc(O)c4ncccc34)cccc12 | 25.6% (inactive) | – |
